Data published in PubChem BioAssay (Tox21).
Values joined by “and” are separate entries in the source; they are usually repeats but may differ in a detail not shown here. Identical values can stand only once. Unmarked numbers belong to inactive results. A call without a number means that no potency is given here. Active and inactive are the calls of the source. Calls come from the whole dose curve.

Target: Estrogen receptor (Homo sapiens) (UniProt P03372)
Assay: qHTS assay to identify small molecule agonists of the estrogen receptor alpha (ER-alpha) signaling pathway in the presence of an antagonist (AID 1259383); note: nearly all actives have a fitted effect of over 15% in size; for activation: top concentration of the series differs between compounds
Conditions: VM7Luc4E2 cells, ERE-luciferase, +ICI-182,780, 22 h; series mostly up to 92.4 µM; activation: at the top concentration
Excerpt: National Center for Advancing Translational Sciences [NCATS] NIH Chemical Genomics Center [NCGC] U.S. Environmental Protection Agency [EPA] National Institutes of Environmental Health Sciences [NIEHS] National Toxicology Program [NTP] Assay overview: Estrogen receptor (ER), a member of nuclear hormone receptor plays an important role in development, metabolic homeostasis and reproduction. Two subtypes of ER, ER-alpha and ER-beta, have similar expression patterns with some uniqueness in both types. Endocrine disrupting chemicals (EDCs) and their interactions with steroid hormone receptors like ER causes disruption of normal endocrine function. Therefore, it is important to understand the effect of environmental chemicals in ER signaling pathway. For identifying ER agonists, VM7Luc4E2 cell line has been used in the current assay. VM7Luc4E2 cell line (provided by Denison MS, University of California) endogenously expresses full-length ER-alpha and is stably transfected with a plasmid containing four estrogen responsive elements (ERE) upstream of a luciferase reporter gene. This current screening for measuring luciferase reporter gene activity using VM7Luc4E2 cells against Tox21 10K library collection is a confirmation study on agonist mode screening in presence of ER-antagonist (ICI-182,780) at 10.0nM final concentration.
Assay Protocol Summary: VM7Luc4E2 cells were cultured in phenol red free assay medium containing 10% charcoal stripped FBS for 5 days prior to the assay. The cells were dispensed at 4,000 cells in 4uL of assay medium per well into white wall/solid-bottom 1536-well plates (Corning Life Sciences, Corning, NY) using a Multidrop Combi (Thermo Fisher Scientific Inc., Waltham, MA) dispenser. After the assay plates were incubated at 37C and 5% CO2 for 24hr, 1uL of 10.0nM (final concentration) ICI-182,780 or assay buffer was added using two separate tips of Flying Reagent Dispenser (FRD, Aurora Discovery, San Diego, CA). Then 23nL of compounds dissolved in DMSO at 15 concentrations and positive controls or DMSO only was transferred to the assay plates by a Pintool station (Wako, San Diego, CA). The assay plates were incubated at 37C and 5% CO2 for 22hr. For luciferase read, 4uL/well ONE-Glo reagent (Promega Corporation, Madison, WI) was added to each well using FRD and after 30min incubation at room temperature, luminescence signal was measured on ViewLux plate reader (PerkinElmer, Shelton, CT).
Potency is the fitted concentration of half-maximal effect.

Estrogen receptor (Homo sapiens), sequence (P03372 whole entry, looked up): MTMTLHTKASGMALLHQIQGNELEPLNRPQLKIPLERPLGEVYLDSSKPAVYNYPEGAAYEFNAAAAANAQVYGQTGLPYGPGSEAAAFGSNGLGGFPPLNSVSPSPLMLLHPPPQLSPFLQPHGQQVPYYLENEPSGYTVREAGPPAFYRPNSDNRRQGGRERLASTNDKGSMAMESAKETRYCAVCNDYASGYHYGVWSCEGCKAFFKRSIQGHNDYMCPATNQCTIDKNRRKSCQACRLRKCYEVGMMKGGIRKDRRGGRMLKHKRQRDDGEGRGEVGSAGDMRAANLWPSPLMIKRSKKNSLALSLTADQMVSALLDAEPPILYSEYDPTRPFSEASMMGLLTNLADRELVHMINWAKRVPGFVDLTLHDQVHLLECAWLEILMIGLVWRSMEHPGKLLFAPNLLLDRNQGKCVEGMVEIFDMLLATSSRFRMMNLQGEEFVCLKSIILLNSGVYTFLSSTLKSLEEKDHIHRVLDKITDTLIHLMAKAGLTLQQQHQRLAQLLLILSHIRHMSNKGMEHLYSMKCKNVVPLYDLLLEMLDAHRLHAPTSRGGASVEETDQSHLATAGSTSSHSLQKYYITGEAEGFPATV

SMILES	Potency	activation
Clc1cccc(C(Cl)(Cl)Cl)n1	inactive	–
ClC(Cl)=C(Cl)C(Cl)=C(Cl)Cl	inactive	–
CC(C)(c1ccccc1)c1ccc(O)c(C(C)(C)c2ccccc2)c1	inactive	–
N#Cc1nn(-c2c(Cl)cc(C(F)(F)F)cc2Cl)c(N)c1S(=O)C(F)(F)F (stereo not given)	inactive	–
CC1(C)Cc2cccc(O)c2O1	inactive	–
CC(C)(c1ccc(OCC2CO2)cc1)c1ccc(OCC2CO2)cc1 (stereo not given)	inactive	–
CCOS(=O)(=O)OCC	inactive	–
CNC(=S)S	inactive	–
ClCc1ccccn1	inactive	–
Nc1ccc2ccccc2c1	–	9.06%
CCC1(c2ccc(N)cc2)CCC(=O)NC1=O (stereo not given)	inactive	–
COP(=S)(OC)SCn1nnc2ccccc2c1=O	inactive	–
CCN(CC)C(=O)C(C)Oc1cccc2ccccc12 (stereo not given)	inactive	–
CC(C)COC(=O)c1ccccc1C(=O)OCC(C)C	inactive	–
CC(C)(C#N)N=NC(C)(C)C#N	inactive	–
O=NN1CCOCC1	inactive	–
Clc1ccccc1-c1nnc(-c2ccccc2Cl)nn1	–	8.41%
Cn1c(-c2ccccc2)cc(-c2ccccc2)[n+]1C	inactive	–
Cc1cccc(N=Nc2ccc(N(C)C)cc2)c1	247 nM (active) and 273 nM (active)	–
CCCCCCCCCCCCCl	inactive	–

SMILES	Potency	activation
OCCOCCO	inactive	–
CCC[CH2][Sn]([Cl])([CH2]CCC)[CH2]CCC	inactive	–
COP(=S)(OC)Oc1ccc(Sc2ccc(OP(=S)(OC)OC)cc2)cc1	inactive	–
CC(C)=CC1C(C(=O)OCc2cccc(Oc3ccccc3)c2)C1(C)C (stereo not given)	inactive	–
CC[n+]1c(-c2ccccc2)c2cc(N)ccc2c2ccc(N)cc21	inactive	–
CCCCCCCC[N+](C)(CCCCCCCC)CCCCCCCC	inactive	–
CCC[CH2][Sn]([Cl])([Cl])[CH2]CCC	inactive	–
C=C(C)C#N	inactive	–
C[N+](C)(C)CC(=O)[O-]	inactive	–
O=C(O)CF	inactive	–
CCOP(=S)(OCC)SCSC(C)(C)C	inactive	–
COc1ccc(O)c(C(C)(C)C)c1	inactive	–
CN(C)c1nc(=O)n(C2CCCCC2)c(=O)n1C	inactive	–
CC(C)(O)C(=O)Nc1ccc([N+](=O)[O-])c(C(F)(F)F)c1	inactive	–
O=[N+]([O-])/N=C1\NCCN1Cc1ccc(Cl)nc1	inactive	–
C[N+](C)(C)C	inactive	–
COc1ccc(C=O)cc1OC	inactive	–
O=[N+]([O-])c1ccc(Nc2ccccc2)cc1	inactive	–
C[C@]12CC[C@H]3[C@@H](CCC4=CC(=O)CC[C@@H]43)[C@@H]1CC[C@@H]2O	1.21 µM (active) and 6.68 µM (active)	–
CC1=C(C(=O)Nc2ccccc2)SCCO1	–	10.4%
